From PubChem BioAssay
This excerpt belongs to a sample that is enriched for hits.
FBPA Giardia inh: Giardia lamblia aldolase inhibition | purified Giardia FBPA | Potency, µM (highest dose often 59.6 µM), hits mostly inhibitors | actives 0.71% (n = 290,000); further: nearly all actives have a fitted effect of over 55% in size
Target sequence (A8B2U2 whole entry, looked up): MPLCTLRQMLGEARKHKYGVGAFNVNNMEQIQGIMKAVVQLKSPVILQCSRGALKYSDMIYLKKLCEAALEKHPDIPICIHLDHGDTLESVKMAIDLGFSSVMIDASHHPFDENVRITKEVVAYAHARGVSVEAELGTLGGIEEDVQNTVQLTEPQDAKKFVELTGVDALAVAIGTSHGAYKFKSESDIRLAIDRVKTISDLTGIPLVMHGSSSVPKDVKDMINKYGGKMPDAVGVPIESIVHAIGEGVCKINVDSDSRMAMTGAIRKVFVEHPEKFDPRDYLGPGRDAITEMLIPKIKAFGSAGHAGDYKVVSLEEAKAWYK
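Giardia FBPA (40 nM reagent) was preincubated 10 min at RT with compound (up to 57.5 uM final), then substrate plus GAPDH/TPI/NAD/arsenate coupling system with diaphorase/resazurin was added; resorufin fluorescence (525/598 nm) was read after 20 min.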
RE007 growth inh: less growth of the S. pombe RE007 Vpr strain. S. pombe RE007 Vpr strain, BacTiter-Glo ATP luminescence, 24 h. Potency, µM (highest dose often 92.2 µM), actives largely listed as inhibitors. actives 0.21% (n = 360,000). AID 651644; active means well fitted falling curve with a large enough effect; inconclusive means small, poorly fitted or top-dose-only effect; inactive means no such curve, though single readings can be large or run the other way; further: nearly all actives have a fitted effect of over 50% in size
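Fission yeast RE007 carrying one integrated HIV-1 vpr copy, seeded at OD 0.01 in PMG+AL medium with 23 nL pinned compound. Grown 24 h at 30 degrees; viability read by BacTiter-Glo luminescence after 5 min.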
Shiga toxin inh: blocks Shiga toxin action in Vero cells; Vero cells, Shiga toxin protein synthesis inhibition reporter; inhibition, % at 38.7 µM; actives 9.2% (n = 290,000); AID 2315; in the data active means inhibition mostly above about 28%, no sharp cut-off; inactive means mostly below about 43%
LmPK inhibitor: inhibitors of Leishmania mexicana pyruvate kinase; purified LmPK, Kinase-Glo ATP luminescence, 1 h; actives 0.37% (n = 290,000); Q27686; Potency, µM (series often up to 57.5 µM), usual class: inhibitors; AID 1721
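0.1 nM LmPK, 0.5 mM PEP, 0.1 mM ADP; 50 mM imidazole pH 7.2, 7 mM MgCl2, 50 mM KCl; 1 h RT. Kinase-Glo luminescence readout, normalized to no-enzyme (full inhibition) and uninhibited wells.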
TbPYK inhibitor: inhibitors of Trypanosoma brucei pyruvate kinase. Q57TT1. TbPYK enzyme, Kinase-Glo Plus ATP luminescence, 45 min. Potency, µM (highest dose often 76.8 µM), usual class: inhibitors. actives 0.12% (n = 410,000). AID 624173; further: nearly all actives have a fitted effect of over 50% in size
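In this concentration-response screen, enzyme-free wells defined baseline while DMSO plates tracked drift. Each reaction combined TbPYK, substrate, compound and 130 uM ADP for 45 min at room temperature. Kinase-Glo Plus luminescence gave the signal.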
Cycloheximide cs: counter-screen hit for Shiga toxin inhibitors, cycloheximide. cell reporter, cycloheximide protein synthesis inhibition counterscreen. actives 12% (n = 300,000). max response, %. AID 2314; in the data active means max response mostly above about 13%, no sharp cut-off; inactive means mostly below about 14%; further: read at 38.3 µM for the half of the compounds with a filed dose
Of the large screens only hits and unclear results are named; the others gave an inactive call. Unless noted, the call rests on the fitted dose curve; in most records, active means well fitted curve in the direction sought with a large enough effect; inconclusive means small, poorly fitted or top-dose-only effect, or another doubt; inactive means no such curve, though single readings can be large; an effect the other way counts as inactive or inconclusive.

CC(=O)N1CCCN(C(=O)c2cc(COc3c(F)cccc3F)on2)CC1	none (no result: FBPA Giardia inh)
CCOc1ccccc1NC(=O)COC(=O)c1cn(CC)c2nc(C)ccc2c1=O	none (no result: FBPA Giardia inh, RE007 growth inh, Shiga toxin inh, LmPK inhibitor, Cycloheximide cs)
Cc1cccc(C2=N[C@@H](CC(C)C)CO2)c1	Shiga toxin inh active, Cycloheximide cs 33 (no result: RE007 growth inh, LmPK inhibitor, TbPYK inhibitor)
Cc1cccc(C(=O)NC(=S)Nc2ccc3[nH]c(=O)[nH]c3c2)c1	Cycloheximide cs 16
COc1ccc(OCCCn2c(=O)oc3ccc(C)cc32)cc1	none (no result: FBPA Giardia inh, RE007 growth inh, Shiga toxin inh, LmPK inhibitor, Cycloheximide cs)
COc1ccc(NC(=O)CN2CCC(NC(=O)c3ccco3)CC2)c([N+](=O)[O-])c1	none
Clc1ccc(-c2noc(CN3CCN(c4ccccc4)CC3)n2)cc1	RE007 growth inh inconclusive
CCOC(=O)CN=C1CC(C)(C)CC2=C1Sc1ncnc(N(C)C)c1N2	FBPA Giardia inh 2.5µM, TbPYK inhibitor inconclusive
CN(C)c1ccc(C(=O)/C=C/c2ccco2)cc1	Shiga toxin inh 112.4, Cycloheximide cs 49.7
CC(NC(=O)COC(=O)c1ccco1)C12CC3CC(CC(C3)C1)C2 (centres undefined)	none (no result: FBPA Giardia inh, RE007 growth inh, LmPK inhibitor, TbPYK inhibitor)
COC(=O)c1oc2ccc(Cl)cc2c1N	Shiga toxin inh 98.7, Cycloheximide cs 22.3
O=C(Nc1ccc(F)cc1F)N1CCCCCC1	Cycloheximide cs 27
COc1ccc(CC(=O)NC(C)c2nnc(SCC(=O)c3ccc(OC)cc3)n2C)cc1 (centres undefined)	none
O=c1c(Cl)c(Cl)cnn1Cc1nnc(-c2ccc(Cl)cc2)o1	Cycloheximide cs 50
CCOC(=O)c1ccc(-n2cc(C(=O)c3cccnc3)nn2)cc1	none
CNCc1nc2ccccc2[nH]1	none
Cc1ccc(-c2noc(C3CCN(S(C)(=O)=O)CC3)n2)o1	Shiga toxin inh 80, Cycloheximide cs 20
Cc1noc(C)c1-c1ccc2ncnc(N3CCOCC3)c2c1	none (no result: RE007 growth inh, Shiga toxin inh, LmPK inhibitor, TbPYK inhibitor, Cycloheximide cs)
CCOC(=O)Cn1c(=O)n(CC2CCCO2)c2nc(-c3cccc(C)c3)nc(C(N)=O)c21 (centres undefined)	none (no result: FBPA Giardia inh, RE007 growth inh, Shiga toxin inh, LmPK inhibitor, Cycloheximide cs)
O=S(=O)(c1ccc(=S)[nH]c1)N1CCOCC1	TbPYK inhibitor 7.9µM (no result: FBPA Giardia inh, Shiga toxin inh, LmPK inhibitor, Cycloheximide cs)
CCOc1ccc(C(O)c2nccn2C)cc1 (centres undefined)	Shiga toxin inh 107.6, Cycloheximide cs 42.0
O=C(c1cn(-c2ccccc2)nc1-c1ccccc1)N1CCN(c2ccccn2)CC1	Cycloheximide cs 23.0
C/C(Cn1cnc([N+](=O)[O-])n1)=N\NC(=O)c1ccc(O)cc1O	Shiga toxin inh 87, Cycloheximide cs 42
O=C(CSc1nnc(COc2ccccc2F)n1-c1ccccc1)NCc1ccco1	Shiga toxin inh 53, Cycloheximide cs 19
O=C(Nc1ccc2c(c1)Cc1ccccc1-2)c1cccnc1	Shiga toxin inh 89.5, Cycloheximide cs 35.8
Cc1cc(C)nc(NN2C(=O)/C(=C/c3ccccc3)SC2=S)n1	none
COc1ccc(N2C(=O)CC(N3CCN(c4ccccc4F)CC3)C2=O)cc1 (centres undefined)	none
N#Cc1nc(COc2ccc(Cl)cc2Cl)oc1N1CCOCC1	Shiga toxin inh 35.5, Cycloheximide cs 29.1
Cc1nn2cc(-c3cccc(Cl)c3)cnc2c1Br	Shiga toxin inh 56
CC(C)C[C@@H](CC(=O)N[C@@H](CCC(=O)O)CC(=O)O)NC(=O)[C@@H]1CNCC[C@H]1NC(=O)C[C@@H](NC(=O)C[C@H](Cc1c[nH]c2ccccc12)NC(=O)[C@@H]1CCCC[C@H]1N)C(C)C	none (no result: RE007 growth inh, Shiga toxin inh, LmPK inhibitor, TbPYK inhibitor, Cycloheximide cs)
Oc1ccc(-c2nccc(-c3ccc(Br)cc3)n2)cc1	Shiga toxin inh 40, Cycloheximide cs 17
Oc1ccc(C2=NN(c3ccccc3)C(c3ccc(F)cc3)C2)cc1 (centres undefined)	RE007 growth inh 40µM
CSc1nc(-c2ccc(Cl)cc2)nn1S(=O)(=O)c1ccc(Cl)cc1	none
O=C(Nc1ccccc1)N1CC2(CCN(S(=O)(=O)c3ccccc3)CC2)C1	none (no result: RE007 growth inh, Shiga toxin inh, LmPK inhibitor, Cycloheximide cs)
Cc1ccc(NC(=O)c2ccco2)c([N+](=O)[O-])c1	Shiga toxin inh 107, Cycloheximide cs 41
CCOC(=O)c1c[nH]c2cc(OCC(C)C)c(OCC(C)C)cc2c1=O	none (no result: FBPA Giardia inh, RE007 growth inh, Shiga toxin inh, LmPK inhibitor, Cycloheximide cs)
CN(C)C(=O)Oc1ccc(OC(=O)N(C)C)cc1	none
N/C(=N\OC(=O)Cc1ccccc1)c1ccccc1Cl	Shiga toxin inh 94, Cycloheximide cs 59
O=C1C(=C2SCCCS2)CC/C1=C\c1ccc(F)cc1	Shiga toxin inh 79, LmPK inhibitor inconclusive, Cycloheximide cs 31
Cc1ccc(Cc2c(-c3ccc(F)cc3)nc3c(Cl)cc(C(F)(F)F)cn23)cc1	none (no result: FBPA Giardia inh, Shiga toxin inh, LmPK inhibitor, Cycloheximide cs)
CC1Cc2cc(S(=O)(=O)NCc3ccccc3)ccc2N1C(=O)C1CCC1 (centres undefined)	none
Cc1ccc(NC(=O)COC(=O)c2ccc([N+](=O)[O-])o2)cc1S(=O)(=O)N1CCCCCC1	Shiga toxin inh 58.6, Cycloheximide cs 28.3
Cc1ccccc1OCC(=O)OCC(=O)c1ccc(OCc2ccccc2)cc1	Shiga toxin inh 81, Cycloheximide cs 59
CCCOC(=O)c1cccc(NC(=O)c2c(-c3ccccc3Cl)noc2C)c1	none (no result: FBPA Giardia inh, RE007 growth inh, Shiga toxin inh, LmPK inhibitor, Cycloheximide cs)
CCCNC(=O)COc1ccccc1[N+](=O)[O-]	none
CC(C)c1nc2sc3c(N4CCCCC4)ncnc3c2c2c1CCCC2	none (no result: FBPA Giardia inh, RE007 growth inh, Shiga toxin inh, LmPK inhibitor, Cycloheximide cs)
COc1ccc(CN(C(=O)c2cc3ccccc3oc2=O)C2CCCC2)cc1	none
Cc1ccc(-c2noc(C3CCCN(C(=O)c4ccccc4)C3)n2)o1 (centres undefined)	Shiga toxin inh 59, Cycloheximide cs 41
CCOC(=O)Cc1csc(NC(=O)/C=C/c2ccccc2Cl)n1	Shiga toxin inh 71, Cycloheximide cs 38
